uPA surface inh – blocks generation of uPA at the cell surface; cell surface uPA generation assay, qHTS; Potency, µM (series often up to 38.3 µM), for inactives: at the top dose activity change, negative = inhibition, actives largely listed as inhibitors; 330,000 tested, 0.31% active; AID 540303; active = well fitted inhibition curve with a large enough effect; inconclusive = small, poorly fitted or top-dose-only effect; inactive = no such curve, though single readings can be large or run the other way; tested in mouse RAW 264.7 cells; also: potency is read from the fitted curve at half-maximal effect; nearly all actives have a fitted effect of over 55% in size
TDP1 cell CPT – DT40-hTDP1 cell growth loss with CPT; Potency, µM (top dose mostly 46.2 µM), without a hit: at the top dose activity change, negative = growth inhibition, actives largely listed as inhibitors; chicken DT40 Tdp1-/-;hTDP1 cells + 20 nM CPT, ATP luminescence, 48 h; 420,000 tested, 12% active; also: potency is read from the fitted curve at half-maximal effect; nearly all actives have a fitted effect of over 55% in size
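Chicken DT40 Tdp1-/- cells complemented with human TDP1, 400 cells/well, exposed to compounds plus 20 nM camptothecin for at least 48 h at 37 C; viability read as ATP content by CellTiter-Glo luminescence.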
HT1080-NT tox – kills 2HG-producing HT-1080-NT fibrosarcoma cells. HT-1080-NT fibrosarcoma viability, CellTiter-Glo ATP luminescence, 48 h. Potency, µM (titrated, usually from 46.1 µM), without a hit: at the highest dose activity, negative = less viability, most hits filed as cytotoxic. 360,000 tested, 1.6% active. AID 686970;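 also: NT is the 2HG producing partner of a matched IDH1 knockdown line; potency is read from the fitted curve at half-maximal effect; 0% = DMSO-treated cells and -100% = media-only wells without cells; nearly all actives have a fitted effect of over 55% in size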
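Luminescent CellTiter-Glo readout after 48 hours of compound exposure at 37 degrees C defined viability of HT-1080-NT cells. Activity was normalized to DMSO wells and cell-free media wells; concentration-response curves were fitted and assigned curve classes.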
IL-1B inflam inh – inflammasome signaling inhibition, IL-1 beta readout. THP-1 LPS/ATP IL-1B secretion, AlphaLISA, 16 h; active compounds read low. activity change, % at 57.5 µM. 360,000 tested, 4.7% active. AID 743279; in the data active = activity change below about -50%; inconclusive = mostly about -30% to -49%
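THP-1 cells pretreated 1 hr with compounds (up to 57.5 uM final), then stimulated with LPS (250 ng/mL final) plus ATP (1.25 mM final); secreted IL-1B measured by AlphaLISA after 16 hr, decreased signal indicating inhibition.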
HT1080 IDH1KD tx – HT-1080 IDH1 knockdown cell toxicity (counter line); HT-1080 IDH1 knockdown viability, ATP luminescence, 48 h; Potency, µM (doses to about 46.1 µM), for inactives: at the highest dose activity, negative = toxicity, hits mostly cytotoxic; 360,000 tested, 2% active;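 also: potency is read from the fitted curve at half-maximal effect; 0% = DMSO wells and -100% = cell-free medium wells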
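In this qHTS, HT-1080 cells depleted of IDH1 are exposed for 48 h at 37 °C to compound titrations. Toxicity is scored from CellTiter-Glo luminescence, with DMSO as full viability and medium alone as none.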
TDP1 cell noCPT – qHTS for Inhibitors of human tyrosyl-DNA phosphodiesterase 1 (TDP1): qHTS in cells in absence of CPT; AID 686978, 2013; DT40 Tdp1-/- hTDP1 cells, no CPT, ATP luminescence, 48 h; 420,000 tested, 15% active; Potency, µM (highest dose often 46.2 µM), without a hit: at the top dose activity change, negative = growth inhibition, actives largely listed as inhibitors; also: potency is read from the fitted curve at half-maximal effect; nearly all actives have a fitted effect of over 55% in size
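Cells were dispensed at 400 per well, compounds added by pin tool, plates incubated ≥48 hr at 37 °C, then CellTiter-Glo added for 30 min at room temperature before luminescence reading. Line: DT40 Tdp1-/- complemented with hTDP1; camptothecin omitted.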
Numbers without * were called inactive; ? = inconclusive; · = no result given; [ ] = dose if it differs, or a comment. Compounds with a hit are over-represented: about 19% of the library has one in this group of screens. Unless noted, calls follow the shape of the dose curve; as a rule, active = well fitted curve in the direction sought with a large enough effect; inconclusive = small, poorly fitted or top-dose-only effect, or another doubt; inactive = no such curve, though single readings can be large; an effect the other way counts as inactive or inconclusive. Unless noted, % is scaled to controls: 0 for no effect and ±100 for the full control effect.

SMILES | uPA surface inh | TDP1 cell CPT | HT1080-NT tox | IL-1B inflam inh | HT1080 IDH1KD tx | TDP1 cell noCPT
Cc1ccc(N(C)S(=O)(=O)c2ccc(-c3cc(C)no3)s2)cc1 | 2.2µM* | 6.5µM* | -26% | 4 | ? | -83%
O=C1C(=C(I)I)c2ccccc2-c2ccccc21 | -8% | 2.6µM* | ? | -101* | 5.2µM* | 4.6µM*
CC(=O)Nc1nonc1-c1nc2ccccc2n1Cc1nnc(C)o1 | · | -6% | -5% | 30 | 7% | 13%
COc1ccc(-c2nc3ccc(C)cn3c2Cc2ccsc2)cc1OC | · | 8.2µM* | ? | -17 | ? | 7.3µM*
CCn1cc(C(=O)O)c(=O)c2cc(S(=O)(=O)N3CCCCCC3)ccc21 | -5% | 0% | -3% | -11 | -3% | 6%
CCOc1ccc(-n2c(=O)c3c(C)c(C)sc3n(CC(=O)C(C)(C)C)c2=O)cc1 | · | ? | · | · | · | 23µM*
COc1ccc(OCC(O)CN(CC(O)COc2ccc(OC)cc2)c2cccc(O)c2)cc1 (centres undefined) | 2% | ? | ? | -50* | ? | -47%
Cc1ccc2nc(SCC(=O)N3CCOc4ccc(CN5C[C@@H](C)O[C@@H](C)C5)cc4C3)[nH]c2c1 | · | -6%[9.04 µM] | · | · | · | ?
Cc1ccc(S(=O)(=O)N2CCC3(CC2)OCCN3S(=O)(=O)c2c(C)cc(C)cc2C)cc1 | -1% | 26µM* | 11% | 28 | -1% | 16µM*
COc1ccc2c(c1)-c1nc(-n3ncc(C(=O)N(C)CC4CCCN(C)C4)c3C3CC3)ncc1CC2 (centres undefined) | · | 16% | · | · | · | -12%
CCc1cccc(NC(=O)C2CCN(C(=O)c3cnn(-c4ccccc4)c3-n3cccc3)CC2)c1 | · | 21µM* | · | · | · | 15µM*
Cc1cc(C)nc(-n2nc(C)c3c2NC(=O)CC3c2ccccc2OC(C)C)n1 (centres undefined) | · | 16µM* | · | · | · | 18µM*
COC(=O)[C@H]1C[C@@]2(O)CN(S(=O)(=O)c3ccc(C)cc3)C[C@@]2(OC(=O)NC2CCCC2)C[C@H]1C(=O)OC | · | -14% | 9% | 22 | 11% | -10%
CCc1ccc2c(c1)C(C)=CC(C)(C)N2 | 10% | ? | 7% | 26 | 10% | ?
COc1cc2c(cc1NC(=S)NC(=O)/C=C/c1ccco1)oc1ccccc12 | 1% | 16µM* | ? | 15 | ? | ?
Cc1ccc2sc(N(CCN(C)C)C(=O)c3ccc(S(=O)(=O)N4CC(C)OC(C)C4)cc3)nc2c1C (centres undefined) | 4% | ? | -7% | -65* | -29% | -23%
CC1CCN(S(=O)(=O)c2ccc3[nH]ccc3c2)CC1 | · | ? | · | · | · | -25%
CCNC(=O)C1CCCN(C(=O)c2ccc(OC)c(OC)c2)CC1 (centres undefined) | · | 20% | 15% | 6 | 2% | 8%
COC(=O)C(Cc1csc2ccc(Cl)cc12)NC(=O)c1ccc(Cl)cc1 (centres undefined) | -5% | 3% | 3% | 2 | 1% | -23%
O=C1/C(=C/c2ccccc2)CN(C(=O)CCN2CCOCC2)C/C1=C\c1ccccc1 | 17% | 1.6µM* | ? | -101* | ? | 1.8µM*
CC(C)(C)C(=O)CSc1ccc(S(=O)(=O)N2CCN(Cc3ccccc3)CC2)cn1 | 1% | ? | -2% | -23 | -21% | ?
Cc1cc(OCCCn2cnc3ccccc3c2=O)ccc1[N+](=O)[O-] | 0% | ? | 0% | -1 | 4% | ?
Cc1nc(SCC(=O)Nc2ccccc2)c2oc3ccccc3c2n1 | -3% | -5% | 5% | 3 | -2% | -30%
COc1cc(OC)cc(-c2cc3nc(C)c(CCC(=O)NCc4ccccc4)c(C)n3n2)c1 | 0% | ? | -19% | ? | -17% | 18µM*
Cc1cc(C)nc(N/C(=N\S(=O)(=O)Cc2ccccc2)Nc2ccccc2Br)n1 | -5% | 21µM* | -22% | -8 | ? | 21µM*
SMILES | uPA surface inh | TDP1 cell CPT | HT1080-NT tox | IL-1B inflam inh | HT1080 IDH1KD tx | TDP1 cell noCPT
COc1ccc(Nc2cc(C(=O)NCCCN(C)Cc3ccccc3)c3ccccc3n2)c(OC)c1 | · | 15µM* | · | · | · | 13µM*
COc1cc(OC)cc(C(=O)Oc2ccc(/C=N/Nc3nc4ccccc4s3)cc2OC)c1 | -5% | ? | -10% | -7 | -10% | ?
Cc1cc(Nc2ccccc2)nc(-c2ccccc2O)n1 | -2% | 16µM* | ? | -17 | 4%[9.24 µM] | ?
COc1ccc(Nc2nc(N3CCCC3)c3ccccc3n2)cc1 | -7% | 2.6µM* | 2% | -101* | -15% | 3.3µM*
Cc1nncn1-c1ccc(C(=O)Nc2cc(F)ccc2F)cc1 | · | 3% | · | · | · | -28%
Cc1ccc2nc(SCC(=O)OCc3ccccc3)nc(=O)n2c1 | -4% | 1% | -17% | -56* | -7% | 5%
Cc1cc(C)c(C(=O)c2ccc(C(=O)N(C(C)C)C(C)C)cc2)c(C)c1 | · | 16µM* | ? | -3 | ? | 18µM*
O=S(=O)(Nc1nc2ccccc2nc1Cl)c1ccccc1 | 5% | 3% | -1% | 0 | 2% | 1%
Nc1nc(-c2ccc3c(c2)NC(=O)CO3)cs1 | -2% | ? | -2% | -14 | -13% | -25%
COc1cccc(CNC(=O)C(C)n2ncn3cccc3c2=O)c1OC (centres undefined) | · | -3% | · | · | · | -10%
Cc1cc(NC(=O)c2cccs2)n(-c2nc3ccccc3[nH]2)n1 | -2% | ? | ? | -25 | ? | 21µM*
